Data published in paper PMC12751014, “Non-Catalytic Inhibitors of the p38/MK2 Interface: Repurposing Approved Drugs to Target Neuroinflammation in Alzheimer’s Disease” (Journal of Medicinal Chemistry, 2025).
Among all 1,900 compounds or so, about 50 (3%) showed an effect of 50% or more. Many of the other results were omitted from the sample, so strong results are more common in it than they were.

biological target: p38/MK2 protein–protein interaction (VF-p38α / GST-MK2) (Homo sapiens, UniProt Q16539); assay: primary screen, percent of control activity; higher = less effect of the substance; set-up: species or system HEK293T cell lysate transfected with VF-p38α and GST-MK2; unclear (methods say 'quintuplet replicates')
Experimental: The TR-FRET assay was conducted in a 1536-well plate (Corning, catalog no. 3724) with HEK293T cell lysate transfected with VF-p38α and GST-MK2. Cell-lysate concentration was optimized with a titration experiment. Anti-Flag-Tb and anti-GST-d2 antibodies (Revvity, catalog no. 61FGBTLB) were used to couple p38α and MK2, respectively. A multiple-drop Combi dispenser (Thermo Scientific) combined reaction mixtures in quintuplet replicates. The TR-FRET signals were measured using a BMG Labtech PHERAstar FSX plate reader and normalized to the percent of DMSO control.

Chain of p38/MK2 protein–protein interaction (VF-p38α / GST-MK2) (Q16539 2-360 limits assumed): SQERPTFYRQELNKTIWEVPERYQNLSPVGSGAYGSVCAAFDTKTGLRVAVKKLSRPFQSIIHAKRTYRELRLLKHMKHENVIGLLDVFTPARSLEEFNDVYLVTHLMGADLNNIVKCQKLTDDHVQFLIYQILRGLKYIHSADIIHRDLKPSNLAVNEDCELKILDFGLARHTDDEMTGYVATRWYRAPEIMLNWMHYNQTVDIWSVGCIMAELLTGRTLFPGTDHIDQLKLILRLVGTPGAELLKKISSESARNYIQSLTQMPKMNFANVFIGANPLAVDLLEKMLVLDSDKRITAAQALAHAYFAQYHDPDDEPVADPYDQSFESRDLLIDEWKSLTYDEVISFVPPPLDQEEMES

Compound | Pct of control
CC(=Cc1ccc(C(=O)O)cc1)c1ccc2c(c1)C(C)(C)CCC2(C)C | 78.8%
O=c1[nH]c2ccccc2n1CCCN1CCC(n2c(=O)[nH]c3cc(Cl)ccc32)CC1 | 91.8%
CC(NC(=O)C(O)c1cc(F)cc(F)c1)C(=O)NC1C(=O)N(C)c2ccccc2-c2ccccc21 (centres unmarked) | 105%
c1ccc(CNc2nc(NCc3ccccc3)c3ccccc3n2)cc1 | 74.5%
O=C(O)CCC1CCC(c2cc(F)ccc2F)(S(=O)(=O)c2ccc(Cl)cc2)CC1 (centres unmarked) | 85.6%
CC(C)CCN1c2nc(Nc3cc(F)c(O)c(F)c3)ncc2N(C)C(=O)C1C (centres unmarked) | 86.7%
CC1(C)CCC(C)(C)c2cc(NC(=O)c3ccc(C(=O)O)cc3)ccc21 | 92.2%
NNC(=O)c1ccncc1 | 86.5%
CC(C)c1cc(C(C)C)c(CC(=O)NS(=O)(=O)Oc2c(C(C)C)cccc2C(C)C)c(C(C)C)c1 | 36.9%
COc1ccccc1S(=O)(=O)Nc1ccc2c(c1)CN(C)C(=O)N2 | 117%
CS(=O)(=O)N1CCc2c(-c3cnc(N)nc3)nc(N3CCOCC3)nc21 | 81.8%
Cc1cnc(NC(=O)Nc2cc(Br)c(C)cc2OCC2CNCCO2)cn1 (centres unmarked) | 73.3%
CN1C(C(=O)Nc2ccccn2)=C(O)c2sc(Cl)cc2S1(=O)=O | 94.2%
CC(C)(Oc1ccc(CCNC(=O)c2ccc(Cl)cc2)cc1)C(=O)O | 96.7%
O=C(/C=C/C=C/c1ccc2c(c1)OCO2)N1CCCCC1 | 82.5%
Cc1cc(NC(=O)c2cccc(NC(=O)C=CCN(C)C)c2)ccc1Nc1nccc(-c2cccnc2)n1 | 80.7%
Cc1cc(Nc2ccc(NC(=O)c3ccc(Nc4ccnc5ccccc45)cc3)cc2)nc(N)n1 | 17.7%
CCC(C)n1ncn(-c2ccc(N3CCN(c4ccc(OCC5COC(Cn6cncn6)(c6ccc(Cl)cc6Cl)O5)cc4)CC3)cc2)c1=O (centres unmarked) | 88.6%
COC(=O)C1=C(C)NC(C)=C(C(=O)OCCN2CCN(C(c3ccccc3)c3ccccc3)CC2)C1c1cccc([N+](=O)[O-])c1 (centres unmarked) | 121%
CC(=O)Nc1nc2c(Oc3cc(-c4ccc(C(F)(F)F)cc4)ncn3)cccc2s1 | 108%
COc1ccc(-c2ccc3ncc4c(c3c2)n(-c2ccc(N3CCNCC3)c(C(F)(F)F)c2)c(=O)n4C)cn1.O=C(O)C=CC(=O)O | 45%

Compound | Pct of control
CN(CC(=O)N(Cc1ccc(C2CCCCC2)cc1)c1ccc(C(=O)O)cc1)S(=O)(=O)c1c(F)c(F)c(F)c(F)c1F | 24.1%
CC(COc1ccccc1)N(CCCl)Cc1ccccc1.Cl (centres unmarked) | 85.4%
COc1cc2nccc(Oc3ccc(NC(=O)C4(C(=O)Nc5ccc(F)cc5)CC4)cc3)c2cc1OC.O=C(O)CC(O)C(=O)O | 72.9%
c1cc(-c2cnn3cc(-c4ccc(N5CCNCC5)cc4)cnc23)c2cccnc2c1 | 10.1%
CCn1nc(C(=O)O)c(=O)c2cc3c(cc21)OCO3 | 86.4%
Cc1ccc(Nc2nccc(N(C)c3ccc4c(C)n(C)nc4c3)n2)cc1S(N)(=O)=O | 84.3%
O=c1c2ccccc2nc2n1CCc1c-2[nH]c2ccccc12 | 100%
CC(C)N(CCC(=O)c1ccc2ccccc2c1)Cc1ccccc1.Cl | 26.2%
Cc1cc2c(C(=O)NC[C@H](C)c3ccccc3)c(O)c(O)cc2c(O)c1-c1c(C)cc2c(C(=O)NC[C@H](C)c3ccccc3)c(O)c(O)cc2c1O | 36.8%
CC(=O)NS(=O)(=O)c1ccc(NC(=O)c2ccccc2C(=O)O)cc1 | 96.2%
CC(=CC(=O)Nc1ccccc1C(=O)O)c1ccc2ccccc2c1 | 105%
CC1=CC(=O)NS(=O)(=O)O1.[K] | 95.6%
Br.CN1C2CC(OC(=O)C(CO)c3ccccc3)CC1C1OC12 (centres unmarked) | 98.3%
Cc1cc2c(cc1S(N)(=O)=O)S(=O)(=O)CCC2 | 94.1%
COc1ccc(-c2cnc3c(-c4cccc5ncccc45)cnn3c2)cc1 | 23.2%
CCOc1nc2cccc(C(=O)O)c2n1Cc1ccc(-c2ccccc2-c2nn[nH]n2)cc1 | 95%
CC(C)(C)NC[C@H](O)COc1nsnc1N1CCOCC1.O=C(O)C=CC(=O)O | 94.2%
CS(=O)(=O)O.CS(=O)(=O)O.Cc1ccc(C(=O)Nc2ccc(CN3CCN(C)CC3)c(C(F)(F)F)c2)cc1C#Cc1cnc2[nH]ncc2c1 | 73.8%
CC1CN(CC(=O)Nc2ccc3c(c2)Cc2cccc(-c4cc(=O)cc(N5CCOCC5)o4)c2S3)CC(C)O1 (centres unmarked) | 82.7%
CN(C)C1C(=O)C(C(N)=O)=C(O)C2(O)C(=O)C3=C(O)c4c(O)cccc4C(C)(O)C3C(O)C12 (centres unmarked) | 90.8%
Cc1cccc(C#Cc2ccccc2)n1 | 29.7%

Compound | Pct of control
O=C1c2cccc(O)c2C(=O)c2c(O)cc(CO)cc21 | 33.9%
COc1cc(C(C)=O)ccc1O | 90.4%
Cc1cc(-c2ncc(CC(=O)Nc3ccc(-c4cnccn4)cn3)cc2C)ccn1 | 98%
O=C(O)C=CC(=O)O.c1ccc2nc(N3CCNCC3)ccc2c1 | 98.6%
CC(=O)Nc1cccc(-n2c(=O)n(C3CC3)c(=O)c3c(Nc4ccc(I)cc4F)n(C)c(=O)c(C)c32)c1 | 93.7%
COc1cc2nc(N(C)CCCNC(=O)C3CCCO3)nc(N)c2cc1OC.Cl (centres unmarked) | 17.9%
CC(C)c1ccccc1Cc1cc(C(=O)Nc2ccc(S(=O)(=O)c3ccccc3C(C)(C)C)cc2)c(O)c(O)c1O | 33.3%
COc1ccc(C2C(=O)c3ccccc3C2=O)cc1 | 93.2%
CC(C)Cc1ccc(C(C)C(=O)O)cc1 (centres unmarked) | 93%
CCOc1nc2cccc(C(=O)O)c2n1Cc1ccc(-c2ccccc2-c2nc(=O)o[nH]2)cc1 | 94.5%
O=c1c(O)c(-c2cc(O)c(O)c(O)c2)oc2cc(O)cc(O)c12 | 43.2%
CS(=O)(=O)c1ccc(-c2cnc(N)c(C(=O)Nc3ccccc3)n2)cc1 | 101%
Nc1nccc(Oc2ccc(NC(=O)c3c[nH]cc(-c4ccc(F)cc4)c3=O)cc2F)c1Cl | 73.2%
Cc1cc(=O)[nH]c(=S)[nH]1 | 101%
Nc1ccccc1NC(=O)c1ccc(CNC(=O)OCc2cccnc2)cc1 | 96.2%
O=C(Nc1ccncc1)c1cc([N+](=O)[O-])ccc1Cl | 103%
Cc1ccc(-n2sc(=O)n(Cc3ccc(F)cc3)c2=O)cc1 | 114%
O=C1O[C@H]([C@@H](O)CO)C(O)=C1O | 100%
C=C1c2cccc(O)c2C(O)=C2C(=O)C3(O)C(O)=C(C(N)=O)C(=O)C(N(C)C)C3C(O)C12.Cl (centres unmarked) | 52.5%
O=C(OC1Cc2c(O)cc(O)cc2OC1c1cc(O)c(O)c(O)c1)c1cc(O)c(O)c(O)c1 (single isomer, unassigned; (-)) | 32.5%
CC(NC(=O)C(C#N)=Cc1cccc(Br)n1)c1ccccc1 (centres unmarked) | 24.1%

Compound | Pct of control
Nc1ncnc2c1ncn2[C@@H]1O[C@H](CO)[C@@H](O)[C@@H]1O [S1784] | 91.5%
COc1ccccc1N1CCN(CCN(C(=O)C2CCCCC2)c2ccccn2)CC1.O=C(O)C=CC(=O)O | 97.5%
Cl.O=C(O)Cc1cccc(OCCCN(Cc2cccc(C(F)(F)F)c2Cl)CC(c2ccccc2)c2ccccc2)c1 | 39.4%
CCCCCCCCc1ccc(CCC(N)(CO)CO)cc1.Cl | 203%
Cc1cccc(C)c1NC(=O)C1CCCCN1C.Cl (centres unmarked) | 95.5%
Cl.O=S(=O)(c1cccc2cnccc12)N1CCCNCC1 | 93.6%
COc1c(C)cnc(Cn2cnc3c(Cl)nc(N)nc32)c1C | 111%
CN1C(=O)CCS(=O)(=O)C1c1ccc(Cl)cc1 (centres unmarked) | 95.4%
CN(C)c1ccc(C(=O)NCCCCCCC(=O)NO)cc1 | 96.2%
CCCNC(C)C(=O)Nc1c(C)csc1C(=O)OC.Cl (centres unmarked) | 99.8%
CN1CCc2cc3c(cc2C1C1OC(=O)c2c1ccc1c2OCO1)OCO3 (single isomer, unassigned; (+)) | 93.7%
COc1ccc(S(=O)(=O)N(C(C)=O)c2ccccc2C=Cc2cc[n+]([O-])cc2)cc1 | 89.4%
CCCCCCNC(=O)n1cc(F)c(=O)[nH]c1=O | 110%
Cc1cccc(C(C)c2cnc[nH]2)c1C.Cl (stereo not drawn) [S3060] | 91.6%
CCOc1nc2cccc(C(=O)OC(C)OC(=O)OC3CCCCC3)c2n1Cc1ccc(-c2ccccc2-c2nn[nH]n2)cc1 (centres unmarked) | 32.4%
O=c1c(-c2ccc(O)cc2)coc2cc(O)cc(O)c12 | 102%
CC(C)c1onc(-c2c(Cl)cccc2Cl)c1COc1ccc(C=Cc2cccc(C(=O)O)c2)c(Cl)c1 | 16.5%
Cc1c(Cl)cccc1Nc1ccccc1C(=O)O | 99.2%
COc1ccc2cccc(CCNC(C)=O)c2c1 | 90.6%
Cl.Cn1c(CCCC(=O)O)nc2cc(N(CCCl)CCCl)ccc21 | 99.1%
